From PubChem BioAssay (NCI) come the findings set out here.

SMILES strings stand for the structures. This is part of a sample that, as a whole, favours compounds with a hit. Of some 79,000 tested, about 15% had one in any assay. Values without a mark were called inactive. The source made the active and inactive calls. Cut-off read from the data, not from the text of the source: active = growth inhibition above about 70%; inactive = the rest.

Experiment [1] can be described thus: NCI Yeast Anticancer Drug Screen. Data for the rad50 strain (AID 155).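 Note: 0% = growth of vehicle-only cultures of the same strain.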 Particulars: S. cerevisiae rad50 strain growth inhibition, stronger effect = higher value. In short, it runs like this:
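Compounds were tested on a yeast strain with an engineered DNA damage repair alteration; the reported value is growth inhibition normalised to vehicle treatment.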

Experiment [2] can be described thus: NCI Yeast Anticancer Drug Screen. Data for the mec2-1 strain (AID 157). Particulars: S. cerevisiae mec2-1 strain, stronger effect = higher value. In short, it runs like this: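 Readout is yeast growth inhibition, normalised to vehicle-treated controls, in the mec2-1 strain exposed to compound.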
A short description of experiment [3]: NCI Yeast Anticancer Drug Screen. Data for the sgs1 mgt1 strain (AID 161).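 Note: 0% = growth of cultures given vehicle only.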 Particulars: S. cerevisiae sgs1 mgt1 strain, stronger effect = higher value. The procedure, abridged:
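Yeast cells carrying a defined DNA-repair defect were exposed to test compounds. Growth inhibition was measured relative to vehicle-treated controls.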

Experiment [4] is described as follows: NCI Yeast Anticancer Drug Screen. Data for the cln2 rad14 strain (AID 165).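 Note: 0% = growth equal to vehicle treated cultures.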 Particulars: S. cerevisiae cln2 rad14 strain, stronger effect = higher value. In short, it runs like this:
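Relative to vehicle controls, growth inhibition of compound-treated cln2 rad14 yeast was recorded.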

Experiment [5] can be described thus: NCI Yeast Anticancer Drug Screen. Data for the bub3 strain (AID 167). The settings on record: S. cerevisiae bub3 mutant strain, stronger effect = higher value. The procedure, abridged:
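Growth of a checkpoint-deficient yeast mutant is measured after compound exposure. Values represent inhibition relative to vehicle.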

The nature of experiment [6]: NCI Yeast Anticancer Drug Screen. Data for the mlh1 rad18 strain (AID 175). The settings on record: S. cerevisiae mlh1 rad18 strain growth inhibition, stronger effect = higher value. The procedure, abridged:
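Test agents were incubated with a yeast strain of defined genotype (DNA damage repair defect). Inhibition of growth was derived by comparison with vehicle-exposed cultures.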

Setting [7] is: at 5.0 µM (retest, dose inferred, filed as 0.5).
The mark [8] stands for this setting: at 50.0 µM (retest, dose inferred, filed as 5.0).

On to `O=C1c2ccccc2C(=O)c2sc(Nc3ccccc3C(F)(F)F)nc21`, for which the growth inhibition was 99% (active) in experiment [1] (setting [7]); 96% (active) in experiment [1] (setting [8]); 90.3% (active) in experiment [1] (at 50.0 µM); 100% (active) in experiment [2] (setting [7]); 97% (active) in experiment [2] (setting [8]); 92.1% (active) in experiment [2] (at 50.0 µM). Also, the growth inhibition in experiment [3] (setting [7]) was 99% (active); in experiment [3] (setting [8]), 96% (active); in experiment [3] (at 50.0 µM) it was 92.7% (active); in experiment [4] (setting [7]), 94% (active); in experiment [4] (setting [8]), 97% (active); in experiment [4] (at 50.0 µM), 90.5% (active). Also, the growth inhibition in experiment [5] (setting [7]) was 99% (active); in experiment [5] (setting [8]) it was 97% (active); in experiment [5] (at 50.0 µM), 92.2% (active); in experiment [6] (setting [7]), 99% (active); in experiment [6] (setting [8]), 96% (active); in experiment [6] (at 50.0 µM), 88.5% (active).
In the case of `OC(C1CCCCN1)C1CC(c2ccccc2)Nc2c(Cl)cc(Cl)cc21` (stereo not given), the growth inhibition in experiment [1] (setting [7]) is 9%; in experiment [1] (setting [8]), 99% (active); in experiment [1] (at 50.0 µM), 99.4% (active); in experiment [2] (setting [7]) it was -2%; in experiment [2] (setting [8]), 99% (active); in experiment [2] (at 50.0 µM), 99.5% (active). Further, the growth inhibition in experiment [3] (setting [7]) was -1%; in experiment [3] (setting [8]), 99% (active); in experiment [3] (at 50.0 µM) it was 99.4% (active); in experiment [4] (setting [7]), -4%; in experiment [4] (setting [8]) it was 99% (active); in experiment [4] (at 50.0 µM), 99% (active). For the same molecule, the growth inhibition in experiment [5] (setting [7]) was 1%; in experiment [5] (setting [8]), 99% (active); in experiment [5] (at 50.0 µM), 49.5%; in experiment [6] (setting [7]) it was 6%; in experiment [6] (setting [8]), 99% (active); in experiment [6] (at 50.0 µM), 99.4% (active).
As to `Cc1ccc(N=Nc2ncccc2O)cc1C`, the growth inhibition in experiment [1] (setting [7]) is -157%; in experiment [1] (setting [8]) it was 95% (active); in experiment [1] (at 50.0 µM), 98.8% (active); in experiment [2] (setting [7]), -49%; in experiment [2] (setting [8]), 95% (active); in experiment [2] (at 50.0 µM) it was 98.2% (active). Further, the growth inhibition was -67% in experiment [3] (setting [7]); 95% (active) in experiment [3] (setting [8]); 98.4% (active) in experiment [3] (at 50.0 µM); -64% in experiment [4] (setting [7]); 93% (active) in experiment [4] (setting [8]); 87.4% (active) in experiment [4] (at 50.0 µM). The growth inhibition was -85% in experiment [5] (setting [7]); 96% (active) in experiment [5] (setting [8]); 97.7% (active) in experiment [5] (at 50.0 µM); -121% in experiment [6] (setting [7]); 95% (active) in experiment [6] (setting [8]); 98.2% (active) in experiment [6] (at 50.0 µM).
`CCCC(C(=O)OCCNC1CCCCC1)c1ccccc1` (stereo not given): the growth inhibition was 2% in experiment [1] (setting [7]); 18% in experiment [1] (setting [8]); 71.3% (active) in experiment [1] (at 50.0 µM); -13% in experiment [2] (setting [7]); 14% in experiment [2] (setting [8]); 11.9% in experiment [2] (at 50.0 µM). Moreover, the growth inhibition in experiment [3] (setting [7]) is 0%; in experiment [3] (setting [8]), 37%; in experiment [3] (at 50.0 µM) it was 63.3%; in experiment [4] (setting [7]) it was -38%; in experiment [4] (setting [8]), 47%; in experiment [4] (at 50.0 µM) it was 35.1%. In addition, the growth inhibition in experiment [5] (setting [7]) is -4%; in experiment [5] (setting [8]), 69%; in experiment [5] (at 50.0 µM) it was 28.5%; in experiment [6] (setting [7]), 2%; in experiment [6] (setting [8]) it was 18%; in experiment [6] (at 50.0 µM) it was 55.2%.
On to `CC1(C)/C=C/C2=Nc3cc(Br)c(Br)c(Br)c3C23CC(=O)N3/C=C(\Cl)c2nc(Br)[nH]c21` (stereo not given), for which the growth inhibition in experiment [1] (setting [7]) is 22%; in experiment [1] (setting [8]), 97% (active); in experiment [1] (at 50.0 µM), 92% (active); in experiment [2] (setting [7]), 15%; in experiment [2] (setting [8]), 96% (active); in experiment [2] (at 50.0 µM) it was 93.8% (active). Besides, the growth inhibition in experiment [3] (setting [7]) is 32%; in experiment [3] (setting [8]), 98% (active); in experiment [3] (at 50.0 µM) it was 93.8% (active); in experiment [4] (setting [7]), 29%; in experiment [4] (setting [8]) it was 98% (active); in experiment [4] (at 50.0 µM), 91.7% (active). For the same molecule, the growth inhibition was 12% in experiment [5] (setting [7]); 98% (active) in experiment [5] (setting [8]); 93% (active) in experiment [5] (at 50.0 µM); -11% in experiment [6] (setting [7]); 98% (active) in experiment [6] (setting [8]); 92.5% (active) in experiment [6] (at 50.0 µM).
Take `Oc1c(Cl)cc(CN(Cc2cc(Cl)c(O)c(Cl)c2)C2CCCCC2)cc1Cl`: the growth inhibition is 10% in experiment [1] (setting [7]); 87% (active) in experiment [1] (setting [8]); 97.8% (active) in experiment [1] (at 50.0 µM); 1% in experiment [2] (setting [7]); 88% (active) in experiment [2] (setting [8]); 98.9% (active) in experiment [2] (at 50.0 µM). Moreover, the growth inhibition in experiment [3] (setting [7]) is 2%; in experiment [3] (setting [8]) it was 88% (active); in experiment [3] (at 50.0 µM) it was 97.6% (active); in experiment [4] (setting [7]), -17%; in experiment [4] (setting [8]) it was 51%; in experiment [4] (at 50.0 µM), 98.2% (active). For the same molecule, the growth inhibition in experiment [5] (setting [7]) is -9%; in experiment [5] (setting [8]) it was 88% (active); in experiment [5] (at 50.0 µM), 97.6% (active); in experiment [6] (setting [7]), -12%; in experiment [6] (setting [8]), 95% (active); in experiment [6] (at 50.0 µM), 98% (active).
Take `CN(C)CCC(=O)c1ccco1`: the growth inhibition in experiment [1] (setting [7]) is 6%; in experiment [1] (setting [8]), 85% (active); in experiment [1] (at 50.0 µM) it was 86.1% (active); in experiment [2] (setting [7]), 13%; in experiment [2] (setting [8]), 93% (active); in experiment [2] (at 50.0 µM), 94% (active). Moreover, the growth inhibition in experiment [3] (setting [7]) is 25%; in experiment [3] (setting [8]), 87% (active); in experiment [3] (at 50.0 µM), 93.3% (active); in experiment [4] (setting [7]), 10%; in experiment [4] (setting [8]), 89% (active); in experiment [4] (at 50.0 µM), 93.5% (active). The growth inhibition was -3% in experiment [5] (setting [7]); 39% in experiment [5] (setting [8]); 70.2% (active) in experiment [5] (at 50.0 µM); 13% in experiment [6] (setting [7]); 92% (active) in experiment [6] (setting [8]); 95.3% (active) in experiment [6] (at 50.0 µM).
For the molecule `CCCC[NH-].CCCC[NH-].[I][Pt+2][I]`, the growth inhibition in experiment [1] (setting [7]) was 30%; in experiment [1] (setting [8]), 67%; in experiment [1] (at 50.0 µM) it was 29.2%; in experiment [2] (setting [7]), 22%; in experiment [2] (setting [8]), 49%; in experiment [2] (at 50.0 µM) it was 15%. Besides, the growth inhibition is 48% in experiment [3] (setting [7]); 70% (active) in experiment [3] (setting [8]); 60.6% in experiment [3] (at 50.0 µM); 53% in experiment [4] (setting [7]); 57% in experiment [4] (setting [8]); 15.2% in experiment [4] (at 50.0 µM). Moreover, the growth inhibition in experiment [5] (setting [7]) was 56%; in experiment [5] (setting [8]) it was 68%; in experiment [5] (at 50.0 µM), 49.4%; in experiment [6] (setting [7]), 20%; in experiment [6] (setting [8]) it was 62%; in experiment [6] (at 50.0 µM), 41.4%.
For `CCCc1cc2c(cc1COc1ccccc1C(=O)O)OCO2`, the growth inhibition in experiment [1] (setting [7]) is -1%; in experiment [1] (setting [8]) it was 49%; in experiment [1] (at 50.0 µM), 56.4%; in experiment [2] (setting [7]) it was -4%; in experiment [2] (setting [8]) it was 52%; in experiment [2] (at 50.0 µM), 59.8%. The growth inhibition in experiment [3] (setting [7]) was -7%; in experiment [3] (setting [8]), 25%; in experiment [3] (at 50.0 µM) it was 38.4%; in experiment [4] (setting [7]), -2%; in experiment [4] (setting [8]), 51%; in experiment [4] (at 50.0 µM) it was 33.4%. The growth inhibition in experiment [5] (setting [7]) was -6%; in experiment [5] (setting [8]) it was 31%; in experiment [5] (at 50.0 µM) it was 25.4%; in experiment [6] (setting [7]) it was -2%; in experiment [6] (setting [8]), 58%; in experiment [6] (at 50.0 µM), 61.4%.
With `COc1cc(C)c2sc3ccccc3c(=O)c2c1NCCCN(C)C`, the growth inhibition in experiment [1] (setting [7]) is 1%; in experiment [1] (setting [8]) it was 51%; in experiment [1] (at 50.0 µM), 72.3% (active); in experiment [2] (setting [7]), -4%; in experiment [2] (setting [8]), -6%; in experiment [2] (at 50.0 µM), 37%. The growth inhibition in experiment [3] (setting [7]) is -2%; in experiment [3] (setting [8]) it was 58%; in experiment [3] (at 50.0 µM), 70.3% (active); in experiment [4] (setting [7]), -4%; in experiment [4] (setting [8]) it was 51%; in experiment [4] (at 50.0 µM), 14.6%. The growth inhibition in experiment [5] (setting [7]) was 0%; in experiment [5] (setting [8]), 53%; in experiment [5] (at 50.0 µM) it was 27.1%; in experiment [6] (setting [7]), -3%; in experiment [6] (setting [8]), 54%; in experiment [6] (at 50.0 µM) it was 95.3% (active).
